High-throughput results from PubChem BioAssay.
B2AR arrestin ag – qHTS assay of beta-arrestin-biased ligands of beta2-adrenergic receptor: NCGC Sytravon Library Screen; HTLA Tango cells, beta-arrestin recruitment, luciferase luminescence, 18 h; Beta-2 adrenergic receptor (Homo sapiens), P07550; AID 1347077, 2019; 44,000 tested, under 10 active; Potency, µM (top dose mostly 46.1 µM), most hits filed as activators;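 note: potency is the fitted concentration of half-maximal effect; 0% = DMSO and full agonism = EC100 isoproterenol or metaproterenol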
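Tango cells (recombinant beta2-AR, beta-arrestin, tTA-driven luciferase), 1500/well in DMEM 1% FBS, treated 18 h at 37 °C with compounds up to 46 µM; luciferin mix added, luminescence read after 15 min; %activity curves fitted and curve-classed.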
TSG101-PTAP inh – qHTS Validation Assay for Inhibitors of HIV-1 Budding by Blocking the Interaction of PTAP/TSG101: Sytravon Library Screen; Fluorescence polarization, FITC-PTAP peptide/Tsg101, 20 min; Potency, µM (highest dose often 115 µM), usual class: inhibitors; 44,000 tested, under 10 active; AID 1347069, 2019; note: potency is the fitted concentration of half-maximal effect; 0% is about no effect
Target sequence (Q99816 whole entry, looked up): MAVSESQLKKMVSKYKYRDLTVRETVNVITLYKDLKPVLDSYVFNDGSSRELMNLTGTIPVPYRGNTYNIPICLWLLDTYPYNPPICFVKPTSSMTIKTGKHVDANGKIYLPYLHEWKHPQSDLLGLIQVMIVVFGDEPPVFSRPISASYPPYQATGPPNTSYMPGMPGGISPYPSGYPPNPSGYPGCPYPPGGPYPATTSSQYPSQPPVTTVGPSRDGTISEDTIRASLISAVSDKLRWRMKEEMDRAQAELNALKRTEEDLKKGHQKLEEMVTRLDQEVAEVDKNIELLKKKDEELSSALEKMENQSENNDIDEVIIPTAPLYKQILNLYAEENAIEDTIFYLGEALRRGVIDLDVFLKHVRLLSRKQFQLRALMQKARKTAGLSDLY
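Read-out is FITC fluorescence polarization. Compounds were added to Tsg101 binding domain (10 uM final), then FITC-PTAP peptide (50 nM final), 20 min at r.t. Total S+P intensity flags fluorescent compounds.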
GALK inhibitor – qHTS Assay for Inhibitors of Human Galactokinase (GALK): NCGC Sytravon Library Screen; recombinant GALK, Kinase-Glo ATP luminescence, 1 h; Potency, µM (titrated, usually from 57.5 µM), without a hit: at the top dose activity, negative = inhibition, actives largely listed as inhibitors; 44,000 tested, under 10 active; AID 1347072, 2019;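 note: plate controls were full GALK reaction for no effect and reaction lacking GALK for full effect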
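Luminescent ATP-depletion readout (Kinase-Glo Plus) after 1 h room-temperature incubation of human GALK (5 nM) with galactose 100 µM and ATP 35 µM, pH 8.0 HEPES/Mg2+ buffer; compounds tested in qHTS format.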
GPR32 ag – qHTS for Agonists of Human Resolvin D1 Receptor DRV1 | Probable G-protein coupled receptor 32 (Homo sapiens), O75388 | CHO-K1 GPR32 beta-arrestin PathHunter luminescence, 90 min; zero percent set by DMSO-only wells | activation, % at 76.9 µM | AID 1346428, 2018 | 2.5% of 48,000 active;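 active = activation of at least 60% and not above a set upper limit, about 1 call in 100 departs from these limits; inconclusive = activation of 40% to 60%, or above that upper limit; inactive = activation under 40%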; note: 0% is about no effect
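PathHunter beta-arrestin recruitment in CHO-K1 cells stably expressing ProLink-tagged GPR32. Cells were exposed to compound for 90 min at 37 C, then chemiluminescence was read after 1 h detection at ambient temperature; DMSO served as basal control.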
SKOV3 invasion – Primary qHTS assay for Inhibitors of ovarian cancer metastasis using an organotypic tumor microenvironment (TME) model | SKOV3ip1-GFP adhesion/invasion on 3D omental model, fluorescence | Potency, µM (titrated, usually from 45.8 µM), inactives show at the top dose activity change, negative = inhibition, most hits filed as inhibitors | 0.1% of 46,000 active;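 note: potency is the fitted concentration of half-maximal effect; plate controls were DMSO wells for no effect and tomatine positive control wells for full effect; nearly all actives have a fitted effect of over 65% in size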
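qHTS, 4-pt dose (0.36-46 umol/L); SKOV3ip1-GFP, 1,200 cells/well, no FBS; primary omental fibroblast/mesothelial co-culture 48 h pre-grown; 2 h RT + 16 h 37 C; PBS wash, 4% PFA; GFP count 488/509 nm.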
NTMT1 inh – Primary qHTS for Inhibitors of N-terminal methyltransferase 1 (NTMT1): MTaseGlo Assay; AID 1645870, 2021; 2.5% of 59,000 active; Potency, µM (doses to about 114 µM), inactives show top-dose activity change, negative = inhibition, hits mostly inhibitors; NTMT1 MTase-Glo SAH luminescence, purified enzyme;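 note: potency is the fitted concentration of half-maximal effect; plate controls were DMSO vehicle for no effect and no enzyme for full effect; nearly all actives have a fitted effect of over 65% in size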
Target sequence (Q9BV86 whole entry, looked up): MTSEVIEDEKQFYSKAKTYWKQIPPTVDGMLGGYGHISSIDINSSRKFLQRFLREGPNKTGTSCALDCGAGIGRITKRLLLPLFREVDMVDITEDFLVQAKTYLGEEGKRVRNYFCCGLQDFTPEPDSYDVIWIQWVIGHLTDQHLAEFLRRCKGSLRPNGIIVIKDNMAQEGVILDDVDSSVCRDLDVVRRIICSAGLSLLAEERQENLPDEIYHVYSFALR
* marks the source's active call; other numbers are inactive results; i = inactive; ? = inconclusive; · = no result shown; ! = a repeat was not active; [ ] = remark or other dose. Shown are actives, neighbours in structure and some others; about 3.8% of the full set was active somewhere. Unless noted, calls come from the whole dose curve; as a rule, active = well fitted curve in the direction sought with a large enough effect; inconclusive = small, poorly fitted or top-dose-only effect, or another doubt; inactive = no such curve, though single readings can be large; an effect the other way counts as inactive or inconclusive.

SMILES | B2AR arrestin ag | TSG101-PTAP inh | GALK inhibitor | GPR32 ag | SKOV3 invasion | NTMT1 inh
COc1ccc(OCC(=O)Nc2cc(-c3cccc(Cl)c3)nn2-c2ccccc2)cc1 | i | i | 0% | 100* | 0% | 3%
Cc1ccc(C)c(NC(=O)Nc2cccc(-c3cn4cccnc4n3)c2)c1 | i | i | 2% | 80* | i | ?
O=C1CCc2cc(S(=O)(=O)Nc3ccc4ncccc4c3)ccc2N1 | · | · | · | · | · | 7%
O=C(CCS(=O)(=O)c1cccs1)Nc1ccc(C(=O)Nc2cccc(Cl)c2)cc1 | i | i | 4% | 65* | 7% | 9%
Cc1cc(C)cc(NC(=O)C2CCN(c3nnc(-n4c(C)ccc4C)s3)CC2)c1 | i | i | 1% | -20 | -3% | -2%
COc1cc(Cl)c(C)cc1NC(=O)CSc1ncc(S(=O)(=O)c2ccc(C(C)(C)C)cc2)c(=O)[nH]1 | i | i | -6% | -10 | -2% | 18µM*
Cc1cccc(C(=O)NCCc2nc3ccccc3n2Cc2ccc(Cl)cc2)c1 | i | i | -2% | 17 | 0% | -4%
Cc1[nH]nc2ccc(-c3cncc(OC[C@@H](N)Cc4ccccc4)c3)cc12 | · | · | · | · | 15% | 25µM*!
COc1ccc(-c2cc(=O)c3c(O)cc(O[C@@H]4O[C@H](CO[C@@H]5O[C@@H](C)[C@H](O)[C@@H](O)[C@@H]5O)[C@@H](O)[C@H](O)[C@@H]4O)cc3o2)cc1O | · | · | · | · | 1% | 16%[57.5 µM]
COc1cc(Nc2nc3c(S(=O)(=O)c4ccccc4)nnn3c3ccc(Cl)cc23)cc(OC)c1 | i | i | 0% | -8 | 3% | 7%
CCc1ccccc1Nc1cc(C(=O)NCCCN(C)C2CCCCC2)c2ccccc2n1 | i | i | 0% | 79* | -13% | ?
Cc1cc(NC(=O)C2CCCN(S(=O)(=O)c3ccc(Br)s3)C2)ccc1Br (stereo unspecified) | i | i | 1% | -14 | -9% | 8%
COc1ccc(NC(=O)Cn2c(=O)oc3ccccc32)cc1 | i | i | 0% | -10 | 23% | 89µM*
CCCn1c(=O)c2sccc2n2c(CCCC(=O)NCc3ccccc3)nnc12 | i | i | 0% | 0 | -2% | -4%
COc1cc(C2c3c(-c4cc(C)ccc4O)n[nH]c3C(=O)N2CCCO)ccc1OCCC(C)C (stereo unspecified) | i | i | 3% | 102* | ? | 11%
Cc1ccc(NC(=O)c2cccn2-c2nnc(N3CCCCC3)s2)cc1Cl | i | i | -1% | -26 | 6% | 79µM*
Cc1nc2cc(-c3cccc(F)c3)nn2c(C)c1CCC(=O)NC1CCCCC1 | i | i | 9% | 4 | 11% | -11%
CCOc1ccc(N2CC(NC(=O)C3CC3)CC2=O)cc1 (stereo unspecified) | i | i | 0% | -5 | -14% | 10%
O=C(COc1ccccc1)Nc1nnc(SCc2cc(=O)c3ccccc3[nH]2)s1 | i | i | 0% | ? | 0% | -19%
O=S(=O)(c1cccc(Cl)c1)N1CCN(S(=O)(=O)c2ccc3c(c2)OCCO3)CC1 | · | · | · | · | · | -5%
COc1ccccc1NC(=O)c1c(NC(=O)c2cccs2)sc2c1CCC(C(C)(C)C)C2 (stereo unspecified) | i | i | -3% | -1 | 11% | 21%
O=S(=O)(Nc1ccc(C2CCNCC2)cc1)c1ccc(NCc2cccc(Cl)c2O)cc1 | · | · | · | · | · | 22µM*
NS(=O)(=O)c1ccc(CCNC(=O)c2nc(SCc3ccccc3F)ncc2Cl)cc1 | i | i | -1% | 83* | -2% | -3%
O=C(O)C[C@H]1CCC(=O)[C@@H]1C/C=C\CCOC1OC(CO)C(O)C(O)C1O (stereo partly specified) | · | · | · | · | · | -8%[29.8 µM]
CCOCCc1nn2c(=O)cc(COC(=O)c3cccs3)nc2s1 | i | i | 0% | -2 | -9% | -2%
SMILES | B2AR arrestin ag | TSG101-PTAP inh | GALK inhibitor | GPR32 ag | SKOV3 invasion | NTMT1 inh
Cc1cccc(NC(=O)Cn2c(=O)n(CCc3ccccc3)c(=O)c3ccccc32)c1 | i | i | 6% | 75* | 26% | 10%
Fc1cccc(CNc2ncnc3ccc(-c4cccc(Cl)c4)cc23)c1 | · | · | · | · | · | -3%
CCC1CCCCN1C(=O)c1c[nH]c2ccc(S(=O)(=O)Nc3cccc(OC)c3)cc2c1=O (stereo unspecified) | i | i | 4% | -2 | 14% | -5%
COC(=O)c1cc(Nc2nc3ccccc3nc2NS(=O)(=O)c2ccc(C)cc2)ccc1Cl | i | i | 0% | 99* | i | 2%
CCN(CC)CCOc1ccc(Cc2ccccc2)cc1 | · | · | · | 7 | -6% | 32µM*!
CC1(C(=O)O)CCCC2(C)C3CCC4CC3(CCC12)CC4=O (stereo unspecified) | · | · | · | · | · | 6%[57.5 µM]
Cc1cc2[nH]c(=O)c(=O)[nH]c2cc1S(=O)(=O)N1CCN(c2ccccc2F)CC1 | i | i | -7% | 70* | -6% | 0%
O=C(Cn1c(SCC(=O)Nc2ccc(F)cc2)nc2ccccc21)NCc1ccc(F)cc1 | i | i | -4% | ? | ? | 2%
Cc1cccc(C)c1NC(=O)C1CCN(S(=O)(=O)c2cccc3nsnc23)CC1 | i | i | 0% | -2 | i | 7%
Cc1c(Cl)cccc1-c1ccc(C(=O)Nc2ccc(F)cc2)o1 | i | i | -4% | 61* | -21% | -10%
Oc1cc(CNC(=S)/C=C/c2cc(O)c(O)c(Br)c2)cc(O)c1O | · | · | · | · | · | 45µM*
CCOc1ccc(S(=O)(=O)N2CCC(n3c(C)nc4cccnc43)CC2)cc1 | i | i | -2% | 76* | 9% | -7%
Cc1cc(C)cc(NC(=O)Cn2c(=O)oc3cc(S(=O)(=O)N4CCCC4)ccc32)c1 | i | i | -3% | -30 | 12% | 1%
Cc1oc(-c2ccccc2)nc1CNC(=O)NC1CCCCC1 | i | i | 1% | -15 | 5% | -1%
